The record followed here is PubChem BioAssay (EPA / NIEHS).

Each structure is given as a SMILES string. Results filed as inconclusive are left out. Activity calls are given as the source filed them. Rule for the calls: active = hit-call score of the fitted dose curve at least 0.9, where 1 is the maximum; inconclusive = response in the unintended direction; inactive = score below 0.9.

Chain of Agonist Androgen Response Element (ARE), AR (gene 367) (P10275 whole entry, looked up): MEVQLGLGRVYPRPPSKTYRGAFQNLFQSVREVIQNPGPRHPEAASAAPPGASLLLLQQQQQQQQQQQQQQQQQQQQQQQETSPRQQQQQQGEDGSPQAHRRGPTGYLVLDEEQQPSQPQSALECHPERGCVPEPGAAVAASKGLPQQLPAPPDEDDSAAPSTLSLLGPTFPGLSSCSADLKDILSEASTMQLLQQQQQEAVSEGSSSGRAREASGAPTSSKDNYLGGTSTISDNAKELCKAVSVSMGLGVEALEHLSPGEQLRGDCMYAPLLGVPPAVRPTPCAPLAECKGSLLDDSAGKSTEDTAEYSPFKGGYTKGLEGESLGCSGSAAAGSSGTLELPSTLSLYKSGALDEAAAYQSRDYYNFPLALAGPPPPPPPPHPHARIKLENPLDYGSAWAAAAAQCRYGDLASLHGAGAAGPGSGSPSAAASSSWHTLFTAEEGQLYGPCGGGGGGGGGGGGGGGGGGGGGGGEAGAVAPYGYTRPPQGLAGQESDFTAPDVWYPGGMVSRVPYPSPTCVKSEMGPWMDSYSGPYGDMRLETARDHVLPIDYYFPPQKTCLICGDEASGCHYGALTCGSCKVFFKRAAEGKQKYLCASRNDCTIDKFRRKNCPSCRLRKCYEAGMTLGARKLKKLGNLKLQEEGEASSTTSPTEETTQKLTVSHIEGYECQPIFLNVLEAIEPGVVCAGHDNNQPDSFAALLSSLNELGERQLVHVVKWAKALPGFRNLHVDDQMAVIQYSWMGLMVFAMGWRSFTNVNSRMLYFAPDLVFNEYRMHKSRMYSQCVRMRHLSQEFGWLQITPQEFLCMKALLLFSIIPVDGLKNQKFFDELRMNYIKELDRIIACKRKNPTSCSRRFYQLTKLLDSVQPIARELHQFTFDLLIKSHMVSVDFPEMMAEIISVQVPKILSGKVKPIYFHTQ

For one test, the target named is Agonist Androgen Response Element (ARE), AR (gene 367) (UniProt P10275). The test can be described thus: OT_AR_ARELUC_AG_1440: Odyssey Thera (OT) 24-hour CHO-K1 Luciferase Assay for Agonist Androgen Response Element (ARE) (AID 2283379). A digest of the protocol:
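Seed CHO-K1 cells; dose compounds for 24 h; add D-luciferin plus ATP in PBS; read luminescence. Signal increase relative to vehicle defines agonist activity, with at least 3 replicate wells per sample.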
As for `O=[N+]([O-])/N=C1\NCCN1Cc1ccc(Cl)nc1`, the call was inactive.
Same read-out and setting: as for `O=C(O)CCCOc1ccc(Cl)cc1Cl`, the entry is “inactive”.
Regarding `C#CCN1C(=O)COc2cc(F)c(N3C(=O)C4=C(CCCC4)C3=O)cc21`, the outcome was inactive.
Same read-out and setting: for `C[C@H]1[C@H](c2ccc(Cl)cc2)SC(=O)N1C(=O)NC1CCCCC1` the value was “inactive”.

The target in the next test is Estrogen receptor beta (Homo sapiens) (UniProt Q92731). In words: OT_ER_ERbERb_1440: Odyssey Thera (OT) 24-hour HEK293T Protein-Complementation Assay for Estrogen Receptor-beta/-beta Homodimer (AID 2283380).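 Note: fluorescence gain from ER beta LBD homodimer complementation read by laser scanning cytometry; scored as signal increase over DMSO baseline for both agonists and antagonists.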 A digest of the protocol: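 HEK293T cells stably expressing human ER-beta LBD (aa 310-547) PCA homodimer pair, dosed 24 h; formaldehyde-fixed, Draq5-stained. Readout: increase in nuclear (agonist) or nuclear plus cytoplasmic (antagonist) fluorescence intensity versus DMSO, gain-of-signal fitting.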
Chain of Estrogen receptor beta (Homo sapiens) (Q92731 whole entry, looked up, the tested form may be a part): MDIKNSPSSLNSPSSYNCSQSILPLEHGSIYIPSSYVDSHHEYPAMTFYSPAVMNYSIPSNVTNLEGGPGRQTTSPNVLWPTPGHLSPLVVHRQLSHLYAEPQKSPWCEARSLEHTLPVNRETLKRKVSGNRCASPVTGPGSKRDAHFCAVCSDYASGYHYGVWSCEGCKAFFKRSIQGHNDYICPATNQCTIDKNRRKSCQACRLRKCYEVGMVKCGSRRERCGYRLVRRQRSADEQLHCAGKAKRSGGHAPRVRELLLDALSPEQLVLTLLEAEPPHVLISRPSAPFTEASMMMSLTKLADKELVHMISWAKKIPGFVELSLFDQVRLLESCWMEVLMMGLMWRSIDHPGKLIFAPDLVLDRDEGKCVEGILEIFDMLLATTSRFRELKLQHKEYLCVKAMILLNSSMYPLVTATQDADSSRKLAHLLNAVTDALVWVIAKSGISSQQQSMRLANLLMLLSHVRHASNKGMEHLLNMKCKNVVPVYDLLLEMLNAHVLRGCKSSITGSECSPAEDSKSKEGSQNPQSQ
With `O=C(O)C(F)(F)C(F)(F)C(F)(F)C(F)(F)C(F)(F)C(F)(F)C(F)(F)F`, the molecule was classed as inactive.
The same measure, in the same setting: as for `CCC(C)(NC(=O)c1cc(Cl)c(C)c(Cl)c1)C(=O)CCl` (stereo unspecified), the entry is “inactive”.
On the same count and under the same terms, as for `CNC(=O)CSP(=S)(OC)OC`, the entry is “inactive”.
On the same count and under the same terms, for `CN1CSC(=S)N(C)C1` the value was “inactive”; for `CNC(=O)Oc1ccccc1OC(C)C`, “inactive”.
Regarding `OCCOc1ccccc1`, the molecule was classed as inactive.
Same read-out and setting: for `O=[N+]([O-])/N=C1\NCCN1Cc1ccc(Cl)nc1` the value was “inactive”; for `CCc1ccc(C(=O)NN(C(=O)c2cc(C)cc(C)c2)C(C)(C)C)cc1`, “inactive”; for `COc1nn(CSP(=S)(OC)OC)c(=O)s1`, “inactive”.
Still for that read-out and setting: as for `O=C(O)CCCOc1ccc(Cl)cc1Cl`, the entry is “inactive”; as for `CCOCN(C(=O)CCl)c1c(C)cccc1CC`, “inactive”.
The same measure, in the same setting: for `C#CCN1C(=O)COc2cc(F)c(N3C(=O)C4=C(CCCC4)C3=O)cc21` the value was “inactive”; for `CNC(=O)Oc1cccc(N=CN(C)C)c1`, “inactive”; for `O=C1c2ccccc2C(=O)N1SC(Cl)(Cl)Cl`, “inactive”.
`CC(C)(C)C(O)/C(=C\c1ccc(Cl)cc1Cl)n1cncn1` (stereo unspecified): the molecule was called inactive.
With `Clc1ccccc1-c1nnc(-c2ccccc2Cl)nn1`, the molecule was classed as inactive.
Same read-out and setting: as for `O=C(NC(=O)c1c(F)cccc1F)Nc1ccc(OC(F)(F)C(F)OC(F)(F)F)c(Cl)c1` (stereo unspecified), the entry is “inactive”.
On the same count and under the same terms, for `CC1(c2ccc(Oc3ccccc3)cc2)OC(=O)N(Nc2ccccc2)C1=O` (stereo unspecified) the value was “inactive”; for `COP(=O)(OC)OC=C(Cl)Cl`, “inactive”; for `C[C@H]1[C@H](c2ccc(Cl)cc2)SC(=O)N1C(=O)NC1CCCCC1`, “inactive”.
Still for that read-out and setting: for `CNC(=O)/C=C(\C)OP(=O)(OC)OC` the value was “inactive”; for `O=[N+]([O-])c1c(Cl)c(Cl)c(Cl)c(Cl)c1Cl`, “inactive”.
